Measured values published in PubChem BioAssay AID504914 (The Scripps Research Institute Molecular Screening Center, 2011).
The list shows a part of the results. The source made the active and inactive calls. How the calls were made is not given here.

Target: 5-hydroxytryptamine receptor 5A (Homo sapiens) (UniProt P47898)
Test: HTR5A inverse agonists, counter-screen for OPRM1-OPRD1 inverse agonist project, cell-based, luminescence (AID 504914);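 further: 0% = cells with DMSO and 100% = no-cell wells with DMSO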
Settings: HTR5A-expressing cells, inverse agonism, at 9.3 µM, active compounds read high

Sequence of 5-hydroxytryptamine receptor 5A (Homo sapiens) (P47898 whole entry, looked up): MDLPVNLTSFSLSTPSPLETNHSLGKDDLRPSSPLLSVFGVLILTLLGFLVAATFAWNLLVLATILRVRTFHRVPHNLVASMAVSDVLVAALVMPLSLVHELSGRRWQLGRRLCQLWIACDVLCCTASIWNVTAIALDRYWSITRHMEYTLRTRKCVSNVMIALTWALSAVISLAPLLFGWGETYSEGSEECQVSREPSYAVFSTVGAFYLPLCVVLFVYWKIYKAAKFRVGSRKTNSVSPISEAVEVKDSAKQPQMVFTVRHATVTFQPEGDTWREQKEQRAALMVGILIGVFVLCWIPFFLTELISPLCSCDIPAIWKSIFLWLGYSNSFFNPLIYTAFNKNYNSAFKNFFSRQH

Row | Compound | inhibition
1 | Cc1ccc(NNC(=O)c2cccs2)cc1Cl | -15% (inactive)
2 | CN(c1ccccc1)S(=O)(=O)c1ccc(NC(=O)COc2ccccc2)cc1 | -4.8% (inactive)
3 | N#CC1=C(N)C(C#N)(C#N)[C@H](c2ccsc2)[C@H]2COCC=C12 | -8.6% (inactive)
4 | CCOc1ccc(NC(=O)c2cccc3c2C(=O)N(CC2CCCO2)C3)cc1 (configuration not stated) | -4.42% (inactive)
5 | CN(C)/C=C1/Nc2ccccc2C1=O | 5.59% (inactive)
6 | COc1cc(NS(=O)(=O)c2ccc3ccccc3c2)c2ncccc2c1 | -111% (inactive)
7 | C=CCn1c(N)c(C(=O)OCC(C)C)c2nc3ccccc3nc21 | 10.8% (inactive)
8 | CC(C)OC(=O)CN1C(=O)C(=O)c2ccccc21 | 4.72% (inactive)
9 | Cc1ccc(NC2(C#N)C(=O)Nc3ccccc32)cc1 (configuration not stated) | -97.2% (inactive)
10 | CCCCC(=O)NNC(=S)NC(=O)C(c1ccccc1)c1ccccc1 | -76% (inactive)
11 | O=C1C(=O)N(CC2COc3ccccc3O2)c2ccccc21 (configuration not stated) | 12% (inactive)
12 | COC(=O)Cc1c(-c2[nH]c3ccccc3c2CC(=O)OC)[nH]c2ccccc12 | -66.2% (inactive)
13 | CCOC(=O)CN1C(=O)C(O)(CC(=O)c2ccccn2)c2ccccc21 (configuration not stated) | 10.2% (inactive)
14 | Cc1cccc(C)c1NC(=O)C(Cl)C(=O)c1ccccc1 (configuration not stated) | -75.6% (inactive)
15 | Cc1ccc2c(c1)C(O)(CC(=O)c1cccnc1)C(=O)N2 (configuration not stated) | 0% (inactive)
16 | Cc1cccc(N=Nc2c(O)[nH]c3ccc(F)cc23)c1 | 22.6% (inactive)
17 | CN(O)C(=S)c1ccccc1 | 26.7% (inactive)
